In the library only some 4.8% were active in any assay of this set; here they are far more common.
DAX1 inh-1: blocks DAX1 repression of SF-1 activated StAR promoter; HEK293T StAR-luciferase reporter, SF-1/DAX-1 repression relief; inhibition, % at 6.8 µM; 370,000 compounds, 1.1% hits;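 active = inhibition above the mean over all tested compounds plus 3 SD, cut at about 3.6% in these data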;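 also: 0% = DAX-1 cells with DMSO and 100% = cells lacking DAX-1 with DMSO; higher inhibition means more luminescence from relief of DAX-1 repression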
DAX1 inh-2: NR0B1 (DAX1) inhibition; HEK293 Gal4-DAX1 luciferase reporter, luminescence; P51843; inhibition, % at 6.75 µM; 340,000 compounds, 0.99% hits;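 active = inhibition above the mean over all tested compounds plus 3 SD, cut at about 4.2% in these data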;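 also: 0% = DAX1-transfected cells with DMSO and 100% = empty-vector control cells with DMSO; inhibition shows as a rise in luminescence from relieved DAX1 repression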
Target sequence (P51843 207-470 limits assumed): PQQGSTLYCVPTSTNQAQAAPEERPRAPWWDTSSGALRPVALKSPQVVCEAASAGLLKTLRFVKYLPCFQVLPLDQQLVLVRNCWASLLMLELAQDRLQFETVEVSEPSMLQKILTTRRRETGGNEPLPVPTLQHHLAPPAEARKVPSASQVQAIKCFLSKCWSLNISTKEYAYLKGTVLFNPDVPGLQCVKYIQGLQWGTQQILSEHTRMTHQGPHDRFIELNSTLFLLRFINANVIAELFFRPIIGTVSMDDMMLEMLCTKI
ssDAF-12 act: activators of S. stercoralis DAF-12 nuclear receptor; AID 652126; 370,000 compounds, 1% hits; activation, % at 6.8 µM; HEK293 ssDAF-12/GRIP1 lit1-tk-luc reporter, luminescence; % of 3 µM dafachronic acid response;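 active = activation above the mean over all tested compounds plus 3 SD, cut at about 0.9% in these data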;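 also: 0% = DMSO-only wells and 100% = 3 µM delta7-dafachronic acid wells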
SMARCA2 activ: activators of SMARCA2 function; AID 652017; 370,000 compounds, 1% hits; MG213 cells, MMTV-luciferase reporter, dexamethasone, overnight; activation, % at 9.1 µM; in the data active = activation above about 7.8%;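 also: 0% = vehicle wells and 100% = reference activator wells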
hcDAF-12 act: H. contortus DAF-12 activation, primary screen; activation, % at 6.8 µM; 370,000 compounds, 1.4% hits; HEK293 hcDAF-12 lit1-tk-luc reporter, luminescence; 0% DMSO, 100% Δ7-dafachronic acid; AID 652067;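 active = activation above the mean of all tested compounds plus 3 SD, cut at about 5.5% in these data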;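 also: 100% = response to 3 µM Δ7-dafachronic acid high control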
hgDAF-12 ag: agonists of H. glycines DAF-12 nuclear receptor. AID 687014. activation, % at 6.8 µM. HEK293 GAL4-hgDAF12 UAS-luciferase reporter, agonist luminescence; normalized to butyrate control. 370,000 compounds, 1.8% hits;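 active = activation above a cutoff set at the mean of all screened compounds plus 3 SD, cut at about 10% in these data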;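 also: 0% = DMSO wells and 100% = sodium butyrate wells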
Starred values were filed as active, the others as inactive; nt = no result shown.

SMILES	DAX1 inh-1	DAX1 inh-2	ssDAF-12 act	SMARCA2 activ	hcDAF-12 act	hgDAF-12 ag
COc1cc(OC)cc(C(=O)Nc2ccc(-c3nc4ccccc4o3)cc2)c1	0	-2	-2	0	-2	-5
CCC1CN(C(=O)N2CCC(C(=O)NCc3ccco3)CC2)c2ccccc2O1 (centres undefined)	0	0	0	-1	1	2
O=C(CSCc1c(Cl)cccc1Cl)Nc1ccccc1C(=O)N1CCOCC1	0	-2	-1	-1	-1	0
COC(=O)c1ccc2c(c1)C(=O)/C(=C/c1ccc(C)cc1)O2	0	1	-1	-1	-1	0
Cn1nccc1C(=O)N/N=C/c1cccnc1	0	4.3*	0	2	2	2
CC(C)(C)c1ccc(/C=N/Nc2cccc(C(=O)O)c2)cc1	4.0*	-4	-1	5	4	12*
COC(=O)c1ccc(NC(=O)COC(=O)C2CC(=O)N(Cc3ccccc3)C2)cc1 (centres undefined)	0	4.2*	-2	-1	0	1
C/C(=N\NC(=O)c1nnn(-c2nonc2N)c1-c1ccccc1)c1cccnc1	0	1	-1	-2	1	3
CCCCN1CC[C@H]2C=CC[C@@H](C(=O)Nc3nccs3)[C@H]2C1=O	1	1	-1	0	0	-1
COc1ccc(NC(=O)COC(=O)CC2CCCC2)cc1	-1	0	1.2*	-3	-1	3
N/C(=N\OC(=O)c1cccc(Cl)c1)c1cccnc1	1	2	0	4	5	11*
O=[N+]([O-])c1cccc(/C=C/c2ccncc2)c1	-1	2	-1	-1	-1	3
CCS(=O)(=O)c1ccc2oc(Nc3ccccc3Cl)nc2c1	2	3	0	0	4	13*
Fc1ccc(-n2c(-c3ccc4ccccc4n3)n[nH]c2=S)cc1	0	6.3*	0	-3	2	1
CC(C)CC(=O)Nc1ccc2oc(-c3cccnc3)nc2c1	2	2	-1	1	1	6
O=C1Nc2ccccc2SC1=Cc1ccccc1	1	2	0	4	5	2
Cn1c(SCC(=O)NCc2ccccc2)ncc(C(=O)Nc2ccccc2)c1=O	2	0	1.0*	-1	4	0
CCC(C)C(NC=C1C(=O)OC(C)(C)OC1=O)C(=O)O (centres undefined)	-1	0	-1	-2	-1	-1
COc1cccc(/C=C2\SC(=O)N(CCC(=O)NNC(=O)c3cccc(Cl)c3)C2=O)c1	0	1	-1	-2	-1	1
CC#CCN1c2ccccc2[C@]23C[C@@H](C(=O)OC)N(C(C)=O)C2=NC(C(=O)OC)=C(C(=O)OC)[C@H]13	0	-1	0	0	-1	0
O=C(CCc1nc(-c2cccs2)no1)Nc1cnc2ccccc2c1	0	-1	1.7*	-1	1	-2
Cc1ccc(Cc2c(-c3ccc(F)cc3)nc3c(Cl)cc(C(F)(F)F)cn23)cc1	0	nt	-1	1	2	1
CCCC(=O)N1CCC1(C)C(=O)Nc1ccc2nccnc2c1 (centres undefined)	-1	nt	-1	-1	-1	11*
COc1cc(C(=O)NCCc2ccc3c(c2)OCCO3)ccc1OCC(=O)N1CCOCC1	-1	1	-2	-3	-1	-1
COc1ccc(-c2nc(NC(=O)Cn3c(=O)oc4ccccc43)sc2C)cc1	0	4.7*	0	-2	3	2
SMILES	DAX1 inh-1	DAX1 inh-2	ssDAF-12 act	SMARCA2 activ	hcDAF-12 act	hgDAF-12 ag
CCOC(=O)c1c(-c2ccccc2)csc1NC(=O)c1ccc(S(=O)(=O)N2CCOCC2)cc1	0	2	-1	0	0	11*
Cc1ccc(OCC(=O)Nc2ccc(CN3CCOCC3)cc2)cc1C	0	0	-1	-4	-1	0
Cc1cc(-c2ccc(C)c(S(=O)(=O)NCC3CCN(Cc4ccccc4F)CC3)c2)on1	0	0	-1	0	-3	1
O=[N+]([O-])c1cccc2c(N3CCCC3)ccnc12	-6	-2	-2	-7	0	-6
CCOc1ccccc1NC(=O)CCC(=O)O	0	0	0	-1	0	-1
O=C(NC(=S)NCc1nc2ccccc2[nH]1)c1ccccc1F	2	2	0	4	6.3*	8
COc1ccc(CNC(=O)C2CC(c3ccc(OC)cc3)=NO2)cc1 (centres undefined)	0	1	-2	2	0	-2
Cc1cc(C)cc(N=Cc2ccc([N+](=O)[O-])s2)c1	0	0	-1	-1	2	0
CC(CCC(=O)Nc1nncs1)C(=O)O (centres undefined)	0	3	-1	-3	1	0
O=C(O)c1ccccc1C(=O)Nc1ccc(Oc2cccc(C(F)(F)F)c2)nc1	0	1	0	0	6.2*	-2
O=C(CSC1CC(=O)N(CCc2ccccc2)C1=O)Nc1ccc(Br)cc1 (centres undefined)	0	1	0	0	5.8*	0
Cc1ccc(-c2nnc(-c3cccc(Br)c3)o2)cc1	2	1	-1	3	2	7
O=C(N=C1c2ccccc2CN1c1cccc(Cl)c1)c1cccnc1	1	-1	0	0	4	11*
CC(C)c1ccc(C2OCC(C)([N+](=O)[O-])CO2)cc1 (centres undefined)	3.9*	0	-1	2	1	-1
CC(C)N(C)c1ncnc2c1ncn2[C@H]1CN(Cc2cccnc2)C[C@@H](CO)O1	-1	nt	8.1*	-1	-1	-1
O=C1Nc2cc(C(=O)NCCCN3CCCC3)ccc2S/C1=C/c1ccccc1F	3	0	-2	1	-2	0
Cc1ccc(S(=O)(=O)N2CCN(C(=O)COC(=O)COc3ccc(Cl)cc3)CC2)c(C)c1	0	4.8*	-1	-4	0	-1
CCOC(=O)C1CCCN(Cc2cccc(Oc3ccccc3)c2)C1 (centres undefined)	0	-1	-1	-3	0	-1
CCOC(=O)c1c(C)oc2c1c(C=NCC1CCCO1)c(O)c1ccccc12 (centres undefined)	-1	6.6*	-1	-2	0	-4
